Hits are enriched below; roughly 16% of the tested compounds scored in any of these assays.
TDP1 inh – qHTS Assay for Inhibitors of Tyrosyl-DNA Phosphodiesterase (TDP1); Tyrosyl-DNA phosphodiesterase 1 (Homo sapiens), Q9NUW8; recombinant TDP1, AlphaScreen DNA substrate cleavage; Potency, µM (highest dose often 130 µM), hits mostly inhibitors; actives 0.28% (n = 350,000); also: nearly all actives have a fitted effect of over 40% in size
Target sequence (Q9NUW8 whole entry, looked up): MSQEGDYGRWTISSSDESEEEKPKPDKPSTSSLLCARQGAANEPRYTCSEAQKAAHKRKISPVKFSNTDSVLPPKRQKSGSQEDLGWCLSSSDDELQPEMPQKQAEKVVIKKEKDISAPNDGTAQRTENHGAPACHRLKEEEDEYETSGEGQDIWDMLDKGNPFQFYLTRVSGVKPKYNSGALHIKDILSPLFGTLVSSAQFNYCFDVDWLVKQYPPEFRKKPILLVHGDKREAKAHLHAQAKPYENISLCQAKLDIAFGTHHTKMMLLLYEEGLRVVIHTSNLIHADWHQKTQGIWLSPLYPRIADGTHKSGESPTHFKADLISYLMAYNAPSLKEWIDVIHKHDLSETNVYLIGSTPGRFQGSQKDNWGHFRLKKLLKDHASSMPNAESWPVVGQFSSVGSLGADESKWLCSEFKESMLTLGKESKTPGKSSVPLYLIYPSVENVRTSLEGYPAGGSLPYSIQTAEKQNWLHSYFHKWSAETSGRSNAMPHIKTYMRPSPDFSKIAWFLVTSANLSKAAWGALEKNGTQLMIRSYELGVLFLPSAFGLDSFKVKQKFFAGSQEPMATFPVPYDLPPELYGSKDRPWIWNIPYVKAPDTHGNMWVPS
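E. coli-derived human Tdp1, 1 nM final. Cpd preinc 15 min RT; substrate 15 nM final, 5 min RT; AS bead mix 10 ug/ml final, 10 min RT. Signal loss = tyrosine-FITC cleavage. No-enzyme wells = max signal.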
uPA generation – qHTS for Inhibitors of Cell Surface uPA Generation; Potency, µM (highest dose often 38.3 µM), usual class: inhibitors; AID 540303, 2011; cell surface uPA generation assay, qHTS; actives 0.31% (n = 330,000); active = well fitted inhibition curve with a large enough effect; inconclusive = small, poorly fitted or top-dose-only effect; inactive = no such curve, though single readings can be large or run the other way; tested in mouse RAW 264.7 cells; also: nearly all actives have a fitted effect of over 55% in size
miR-21 act – qHTS Assay for Modulators of miRNAs and/orActivators of miR-21; AID 2288, 2010; Potency, µM (highest dose often 38.3 µM), hits mostly activators; HeLa miR-21 FLuc reporter, luciferase, 48 h; 340,000 tested, under 10 active;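 also: miR-21 action dims this reporter so a rising signal means less miR-21 action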
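HeLa miR-21-FLuc reporter line, endogenous miR-21; 2000 cells/well in DMEM/10% FBS; compound titration up to ~40uM final, 48 h, 37 degree Celsius; luciferase detection reagent, 15 min lysis, CCD luminescence.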
DT40 TDP1 no CPT – qHTS for Inhibitors of human tyrosyl-DNA phosphodiesterase 1 (TDP1): qHTS in cells in absence of CPT | DT40 Tdp1-/- hTDP1 cells, no CPT, ATP luminescence, 48 h | Potency, µM (top dose mostly 46.2 µM), actives largely listed as inhibitors | actives 15% (n = 420,000); also: nearly all actives have a fitted effect of over 55% in size
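Luminescent ATP content (CellTiter-Glo) served as the growth readout. Knockout chicken DT40 cells expressing human TDP1 were exposed to compounds without camptothecin for a minimum 48 hr at 37 °C.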
TDP1 cell CPT – qHTS for Inhibitors of human tyrosyl-DNA phosphodiesterase 1 (TDP1): qHTS in cells in presence of CPT | Potency, µM (top dose mostly 46.2 µM), usual class: inhibitors | actives 12% (n = 420,000) | chicken DT40 Tdp1-/-;hTDP1 cells + 20 nM CPT, ATP luminescence, 48 h | AID 686979, 2013; also: nearly all actives have a fitted effect of over 55% in size
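Chicken DT40 Tdp1-/- cells complemented with human TDP1, 400 cells/well, exposed to compounds plus 20 nM camptothecin for at least 48 h at 37 C; viability read as ATP content by CellTiter-Glo luminescence.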
Numbers stand for hits; . = inactive; ? = inconclusive; / = no result given; [ ] = remark or other dose. Unless noted, calls follow the shape of the dose curve; as a rule, active = well fitted curve in the direction sought with a large enough effect; inconclusive = small, poorly fitted or top-dose-only effect, or another doubt; inactive = no such curve, though single readings can be large; an effect the other way counts as inactive or inconclusive.

SMILES | TDP1 inh | uPA generation | miR-21 act | DT40 TDP1 no CPT | TDP1 cell CPT
Cc1ccc(Nc2ncnc3c2cnn3C)cc1 | . | . | . | ? | .
O=C(Nc1ccc2c(c1)OCO2)c1cc(C2CCCN(C(=O)CCc3ccccc3)C2)on1 (stereo not given) | / | / | / | ? | 21µM
CCOC(=O)C(NC(=O)CC)(Nc1ccc(S(=O)(=O)Nc2ncccn2)cc1)C(F)(F)F (stereo not given) | . | . | . | . | .
Nc1nc(N)c(C=Nc2ccc(Br)cc2)c(Nc2ccc(Br)cc2)n1 | . | . | . | 13µM | 15µM
CCCOc1ccc(Cn2c(=O)sc3ccccc32)cc1 | . | / | . | ? | .
CCCCCCSc1ccc([C@H]2N[C@@](C)(C(=O)OC)[C@H]3C(=O)N(CC)C(=O)[C@@H]23)cc1 | . | . | / | 18.4µM | 23.1µM
CCN(CCCN(C)C)c1ccc(/C=C/c2ccnc3ccccc23)cc1 | / | / | / | 15.8µM | ?
CC(C)(C)OC(=O)N[C@@H](Cc1ccccc1)c1nnc(SCC(N)=O)o1 | . | . | . | . | .
CC(=O)c1c(C)cc(C)c(CSc2nnc(-c3ccco3)o2)c1C | . | / | . | 22.4µM | 12.6µM
O=C(OCc1cn([C@H]2C[C@H](c3ccc(Cl)cc3)N(CC3CCCCC3)C[C@@H]2O)nn1)c1ccccc1 | / | / | / | . | .
CC(NC(=O)Nc1cc(Cl)ccc1Cl)c1c(-n2cccc2)sc2c1CCCC2 (stereo not given) | . | / | . | 18.4µM | ?
O=C(NC(=S)Nc1ccc(CN2CCCCC2)cc1)c1cc2ccccc2o1 | . | . | . | 20.6µM | 23.1µM
CCOC(=O)Cc1nc2nc(C)cc(C)n2n1 | . | . | . | . | .
COc1ccc2c(c1)[C@]1(C)CCC(=O)C[C@H]1CC2 | . | / | / | . | .
CC(C)(C)OC(=O)C[C@@H]1C/C=C\C[C@@H](CC(=O)N(CCO)Cc2ccccc2)C(=O)NC[C@H](c2ccccc2)OC1=O | . | . | / | ? | 12µM
Cc1ccc2nc(-c3ccccn3)[nH]c2c1 | / | . | . | ? | ?
COc1cccc(CNC(=O)Cc2csc(NC(=O)Nc3ccccc3OC)n2)c1 | . | . | / | 20.6µM | ?
CCCc1cnc2c(c1SCC(=O)NCc1ccc(C)cc1)c(=O)n(C)c(=O)n2C | . | / | . | . | .
COc1ccc(NC(=O)C(=O)NCCc2sc(-c3ccc(Cl)cc3)nc2C)cc1 | . | / | . | . | .
N=c1c2c(ncn1Cc1ccco1)Oc1cc(O)ccc1C2c1ccccc1 (stereo not given) | . | . | . | ? | 18.4µM
Cc1ccc2cc(CN(Cc3nnnn3Cc3ccco3)CC3CCCO3)c(=O)[nH]c2c1C (stereo not given) | . | . | . | ? | ?
CCCCN(C)S(=O)(=O)c1ccc(C(=O)Nc2nnc(-c3ccco3)o2)cc1 | . | . | ? | 6.51µM | 7.31µM
O=C(CSc1ncnc2scc(-c3ccc(F)cc3)c12)c1ccc2c(c1)OCCO2 | . | . | . | 18µM | 21µM
COc1cc(/C=C/C(=O)OCC(=O)NC(=O)NCc2ccco2)ccc1OC(F)F | . | . | / | . | ?
Cc1nc2c(C)cccc2cc1C(=O)N/N=C/c1ccc(O)cc1 | . | . | . | ? | 29µM
SMILES | TDP1 inh | uPA generation | miR-21 act | DT40 TDP1 no CPT | TDP1 cell CPT
O=c1c2oc3ccccc3c2n(Cc2ccccc2)c(=O)n1Cc1ccco1 | . | / | . | . | .
COc1ccc(O)c(/C=N/NC(=O)c2c(C)nnn2-c2nonc2N)c1 | ? | . | . | 8.2µM | 18µM
Cc1cccc2cc(/C=N/NC(=O)c3ccccc3O)c(Cl)nc12 | . | . | . | ? | 18µM
CC1CCN(C(=O)C2CCN(C(=O)c3cc4sccc4n3Cc3ccc(F)cc3)CC2)CC1 | . | . | . | 18µM | 21µM
Cc1ccc(/C=C/C(=O)N2CCN(Cc3ccccc3)CC2)o1 | . | . | . | ? | ?
CC1=Nc2ccccc2/C1=C/c1ccc(N(C)C)cc1 | / | / | / | 18µM | .
CCOc1ccc(C2=C(C(=O)CC)Sc3nncn3N2C(=O)CC)cc1 | . | / | . | ? | 16µM
O=C(Nc1cccc([N+](=O)[O-])c1)c1ccc2ccccc2c1O | . | . | . | 14.6µM | 23.1µM
N#Cc1cccnc1N1CCC(C(N)=O)CC1 | . | . | . | . | .
CCOc1ccc(S(=O)(=O)N2CCC(C(=O)N3CCN(C)CC3)CC2)cc1Cl | / | . | . | . | .
CCOC(=O)c1sc(NC(=O)CC2OC(=O)c3ccccc32)nc1C (stereo not given) | . | . | / | . | .
CCCn1c(NC(=O)CN2C(=O)NC3(CCCCC3)C2=O)nc2ccccc21 | / | . | / | 23.1µM | ?
COc1cccc2c1C(=O)c1c(O)c3c(c(O)c1C2=O)CC(O)(C(=O)CO)CC3OC1CC(N(C)C)C(O)C(C)O1 (stereo not given) | / | . | / | 0.15µM | 0.015µM
CC1(C)Cc2c(ccc3ccccc23)/C(=C/C(=O)N2CCCCC2)N1 | . | . | . | 14.6µM | 16.4µM
CCCCn1c(N)c(N(CCOC)C(=O)c2cc(C)oc2C)c(=O)[nH]c1=O | . | . | / | . | .
COc1cccc(NC(=O)Nc2nnc(-c3ccccc3SCc3ccccc3)s2)c1 | . | . | . | ? | ?
CCOC(=O)Cn1cc(/C=C/[N+](=O)[O-])c2ccccc21 | . | 10µM | ? | 23.1µM | 14.6µM
Cc1ccc(S(=O)(=O)Nc2nc3ccccc3nc2NCc2ccco2)cc1 | . | ? | . | ? | ?
COc1cccc(C(NC(C)=O)c2nc(-c3cccc(C#N)c3)cs2)c1 (stereo not given) | / | / | / | ? | 29µM
COc1ccc(CNC(=O)CC2C(=O)NCCN2C2Cc3ccccc3C2)cc1 (stereo not given) | . | . | . | . | .
Cc1n[nH]c(C)c1CCc1nc2c3ccccc3nc(SCC(=O)Nc3ccccc3F)n2n1 | . | . | . | ? | ?
COc1ccc(C(=O)Nc2cc(C(C)C)c(O)c(S(=O)(=O)c3ccc(OC)cc3)c2C)cc1 | . | / | . | . | .
CCOC(=O)c1ccc(NC(=O)c2ccc3c(c2)C(=O)N(Cc2cccnc2)C3=O)cc1 | . | . | . | . | .
COc1ccc(C(=O)NCCc2ccccc2F)cc1OC1CCN(C(C)=O)CC1 | . | . | . | . | .
COc1ccccc1NC(=O)c1ccc(CSc2ccccc2)o1 | . | ? | . | . | ?
Cc1ccc(O)c(-c2cc(C(F)(F)C(F)F)[nH]n2)c1 | . | . | . | 16µM | ?
Cc1cccc(N2CCN(C(=O)Nc3cn(CC(C)C)c(=O)c4ccccc34)CC2)c1C | . | / | . | 7.3µM | 8.2µM
